Source: PubChem BioAssay (EPA / NIEHS)
Calls of active or inactive are those of the source. How the source made its calls: active means hit-call score of the fitted dose curve at least 0.9, where 1 is the maximum; inactive means score below 0.9.

read-out: Vascular cell adhesion molecule 1 (VCAM1), VCAM1 (gene 7412); test: BSK_hDFCGF_VCAM1: BioMAP Diversity Plus: hDFCGF Assay for Vascular cell adhesion molecule 1 (VCAM1) Biomarker Activity (AID 2283065); details: primary human foreskin fibroblasts; actives raise or lower the signal
Procedure: BSK_hDFCGF is a cell-based, multiplexed-readout assay that uses foreskin fibroblast, a human skin primary cell, with measurements taken at 24 hours after chemical dosing in a 96-well plate.BSK_hDFCGF_VCAM1 is an assay component measured in the BSK_hDFCGF assay. It measures VCAM-1 antibody related to regulation of gene expression using ELISA technology.Data from the assay component BSK_hDFCGF_VCAM1 was analyzed into 1 assay endpoint. This assay endpoint, BSK_hDFCGF_VCAM1, was analyzed with bidirectional fitting relative to DMSO as the negative control and baseline of activity. Using a type of binding reporter, gain or loss-of-signal activity can be used to understand changes in the signaling as they relate to the gene VCAM1. Furthermore, this assay endpoint can be referred to as a primary readout, because this assay has produced multiple assay endpoints where this one serves a signaling function. To generalize the intended target to other relatable targets, this assay endpoint is annotated to the cell adhesion molecules intended target family, where the subfamily is Immunoglobulin CAM.
The levels of cell surface (or secreted, indicated by the prefix "s") biomarker endpoints were measured by ELISA. Overt cytotoxicity to cells in confluent adherent cultures (all systems other than the BT system) was assessed by measuring total protein levels using sulforhodamine B (SRB) staining in parallel cultures at the time of biomarker measurements, indicated as SRB endpoints. For proliferation assays for adherent cell types, individual cell types are cultured at sub-confluence and relative cell numbers quantified by SRB staining at time points optimized for each system (48 h: 3C and CASM3C systems; 72 h: BT and HDF3CGF systems; 96 h: SAg system). SRB was performed by staining cells with 0.1% SRB after fixation with 10% TCA and reading wells at 560 nm.Viability and proliferation of PBMC (T cells) was quantified by Alamar Blue reduction for the SAg and BT systems. For PBMC viability (referred to as PBMC Cytotoxicity within the assay endpoint names), cells were plated (75,000/well in a 96-well plate) and then chemical samples added for 1 h before addition of activators, SEB and TSST-1 (20 ng/mL final concentration each). Cells were incubated for 90 h. Then, Alamar Blue (20 uL/well) (Invitrogen, Cat DAL1100) was added for 6 h, and the plates were read with a fluorescence microplate reader at 546/580 nm (excitation/emission). For PBMC proliferation, cells were plated and activated as above but incubated for only 16 h prior to addition of Alamar Blue. Plates were read after 6 h.

| Compound | AC50 | outcome |
| --- | --- | --- |
| CCN(CC)c1nc(C)cc(OP(=S)(OC)OC)n1 | 27 µM (active) | – |
| CCCN(CC)CC1COC2(CCC(C(C)(C)C)CC2)O1 (stereo not given) | – | inactive |
| CCOc1nc(F)cc2nc(S(=O)(=O)Nc3c(Cl)cccc3Cl)nn12 | – | inactive |
| Nc1c(Cl)c(Cl)nc(C(=O)O)c1Cl | – | inactive |
| CC1(C)C(C=C(Cl)Cl)C1C(=O)OC(C#N)c1cccc(Oc2ccccc2)c1 (stereo not given) | – | inactive |
| COCc1cnc(C2=NC(C)(C(C)C)C(=O)N2)c(C(=O)O)c1 (stereo not given) | – | inactive |
| O=P(O)(O)CCCl | – | inactive |
| Clc1nc(Cl)nc(Nc2ccccc2Cl)n1 | 36.1 µM (active) | – |
| CNC(=O)N(C)c1nnc(C(C)(C)C)s1 | – | inactive |
| N#Cc1c[nH]cc1-c1cccc2c1OC(F)(F)O2 | 5.39 µM (active) | – |
| CC(C)N1C(=O)N(c2ccccc2)CSC1=NC(C)(C)C | 32.1 µM (active) | – |
| O=c1n(Cl)c(=O)n(Cl)c(=O)n1Cl | – | inactive |
| CCOC(=O)C(C)OC(=O)c1cc(Oc2ccc(C(F)(F)F)cc2Cl)ccc1[N+](=O)[O-] (stereo not given) | – | inactive |
| Cc1ccc(N=CN(C)C=Nc2ccc(C)cc2C)c(C)c1 | 15.8 µM (active) | – |
| COCC(C)N(C(=O)CCl)c1c(C)csc1C (stereo not given) | – | inactive |
| Cc1nc(N(C)C)nc(OC(=O)N(C)C)c1C | – | inactive |
| COc1cc(OC)nc(NC(=O)NS(=O)(=O)c2ncccc2OCC(F)(F)F)n1 | – | inactive |
| CCCCOCN(C(=O)CCl)c1c(CC)cccc1CC | 16.9 µM (active) | – |
| Cc1cnc(C2=NC(C)(C(C)C)C(=O)N2)c(C(=O)O)c1 (stereo not given) | – | inactive |
| CC(C)=CC1C(C(=O)OCc2coc(Cc3ccccc3)c2)C1(C)C (stereo not given) | – | inactive |

| Compound | AC50 | outcome |
| --- | --- | --- |
| O=C(Nc1ccccc1-c1ccc(Cl)cc1)c1cccnc1Cl | – | inactive |
| Nc1cnn(-c2ccccc2)c(=O)c1Cl | – | inactive |
| O=C(O)c1c(Cl)ccc2cc(Cl)cnc12 | – | inactive |
| CCNP(=S)(OC)O/C(C)=C/C(=O)OC(C)C (stereo not given) | – | inactive |
| COP(=S)(OC)SCn1nnc2ccccc2c1=O | – | inactive |
| CC(C)Nc1nc(Cl)nc(NC(C)C)n1 | – | inactive |
| COc1cc(Cl)c(OC)cc1Cl | – | inactive |
| CCC(C)n1c(=O)[nH]c(C)c(Br)c1=O (stereo not given) | – | inactive |
| COP(=S)(OC)Oc1ccc([N+](=O)[O-])c(C)c1 | 9.37 µM (active) | – |
| CCOP(=O)(OCC)Oc1nc(Cl)c(Cl)cc1Cl | 18.4 µM (active) | – |
| Cc1cc(C)nc(Nc2ccccc2)n1 | – | inactive |
| CC(C)Oc1cccc(NC(=O)c2ccccc2C(F)(F)F)c1 | – | inactive |
| Clc1cccc(C(Cl)(Cl)Cl)n1 | – | inactive |
| CC1(C)CON(Cc2ccccc2Cl)C1=O | – | inactive |
| CCSC(=O)N1CCCCCC1 | – | inactive |
| OC(c1ccc(Cl)cc1)(c1ccc(Cl)cc1)C(Cl)(Cl)Cl | 8.87 µM (active) | – |
| COC(=O)NC(=S)Nc1ccccc1NC(=S)NC(=O)OC | – | inactive |
| N#CN=C1SCCN1Cc1ccc(Cl)nc1 | – | inactive |
| CCCCC(C#N)(Cn1cncn1)c1ccc(Cl)cc1 (stereo not given) | – | inactive |
| CN/C(=N\[N+](=O)[O-])NCc1cnc(Cl)s1 | – | inactive |
